How the values were obtained:
Assay in all cases: log2 ratio of Biotin-Ahx-Ub-VS probe labelling (fragment/DMSO); higher = less target engagement (more negative = stronger competition), active = hit call of the paper (q ≤ 0.05, log2 ratio ≤ -1)
Settings in all cases: compound concentration: 200 uM; treatment time: 3 h
[1] = biological target: T1, OTUD6B (UniProt Q8N6M0)
T1 sequence (whole entry): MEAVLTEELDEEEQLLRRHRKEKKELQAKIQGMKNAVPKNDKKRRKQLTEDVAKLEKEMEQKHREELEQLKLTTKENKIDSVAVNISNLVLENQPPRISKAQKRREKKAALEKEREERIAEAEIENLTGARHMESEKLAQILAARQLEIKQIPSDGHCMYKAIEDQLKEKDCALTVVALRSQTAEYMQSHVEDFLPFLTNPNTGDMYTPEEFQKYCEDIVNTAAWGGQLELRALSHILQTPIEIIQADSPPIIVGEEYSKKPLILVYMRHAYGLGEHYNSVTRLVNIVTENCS
In short: (§1)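 Triplicate samples of HEK293T lysate, 495 µg each, received fragment at 200 µM or vehicle for 3 h, followed by Biotin-Ahx-Ub-VS (0.5 µM final) for 1 h. After NeutrAvidin enrichment of labelled DUBs and LysC/trypsin digestion, peptides were run by diaPASEF LC-MS/MS. The values are average log2 fragment/vehicle ratios from global-median-normalised Spectronaut label-free quantities, tested by unpaired t-test on proteins having ≥2 unique peptides.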

[2] = biological target: T2, OTUD7B (UniProt Q6GQQ9)
T2 sequence (whole entry): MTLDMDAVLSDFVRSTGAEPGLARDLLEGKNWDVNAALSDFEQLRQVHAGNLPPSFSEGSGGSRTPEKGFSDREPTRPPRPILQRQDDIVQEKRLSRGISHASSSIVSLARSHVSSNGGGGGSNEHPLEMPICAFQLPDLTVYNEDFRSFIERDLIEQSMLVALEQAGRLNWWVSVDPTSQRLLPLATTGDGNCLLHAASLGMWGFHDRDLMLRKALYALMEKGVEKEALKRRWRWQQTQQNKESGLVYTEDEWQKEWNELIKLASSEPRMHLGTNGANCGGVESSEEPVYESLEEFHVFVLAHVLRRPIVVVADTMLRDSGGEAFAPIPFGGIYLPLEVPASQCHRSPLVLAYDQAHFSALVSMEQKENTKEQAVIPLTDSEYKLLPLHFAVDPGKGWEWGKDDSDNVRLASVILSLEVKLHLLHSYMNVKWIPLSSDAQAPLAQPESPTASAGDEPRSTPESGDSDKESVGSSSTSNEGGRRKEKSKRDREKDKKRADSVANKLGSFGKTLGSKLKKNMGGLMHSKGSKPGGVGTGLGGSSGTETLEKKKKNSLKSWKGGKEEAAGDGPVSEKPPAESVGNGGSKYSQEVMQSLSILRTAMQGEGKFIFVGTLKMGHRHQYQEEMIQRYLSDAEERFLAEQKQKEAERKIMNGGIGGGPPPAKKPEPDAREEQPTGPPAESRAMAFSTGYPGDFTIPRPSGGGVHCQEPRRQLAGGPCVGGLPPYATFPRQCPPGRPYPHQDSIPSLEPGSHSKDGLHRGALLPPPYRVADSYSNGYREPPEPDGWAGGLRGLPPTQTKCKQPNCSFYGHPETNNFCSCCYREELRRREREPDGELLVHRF
In short: as §1

[3] = biological target: PRPF8 (UniProt Q6P2Q9)
In short: as §1

[4] = biological target: T3, PSMD7 (UniProt P51665)
T3 sequence (whole entry): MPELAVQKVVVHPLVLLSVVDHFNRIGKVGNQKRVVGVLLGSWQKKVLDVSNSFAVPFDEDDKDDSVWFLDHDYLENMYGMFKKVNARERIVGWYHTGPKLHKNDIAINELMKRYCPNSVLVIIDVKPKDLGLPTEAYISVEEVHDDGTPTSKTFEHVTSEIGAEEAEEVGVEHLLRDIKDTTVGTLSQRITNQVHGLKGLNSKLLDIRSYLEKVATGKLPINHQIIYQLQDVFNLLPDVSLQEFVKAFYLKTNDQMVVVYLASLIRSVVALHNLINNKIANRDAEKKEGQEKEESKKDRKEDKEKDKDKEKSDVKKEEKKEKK
In short: as §1

[5] = biological target: UCHL1 (UniProt P09936)
In short: as §1

[6] = biological target: T4, UCHL3 (UniProt P15374)
T4 sequence (whole entry): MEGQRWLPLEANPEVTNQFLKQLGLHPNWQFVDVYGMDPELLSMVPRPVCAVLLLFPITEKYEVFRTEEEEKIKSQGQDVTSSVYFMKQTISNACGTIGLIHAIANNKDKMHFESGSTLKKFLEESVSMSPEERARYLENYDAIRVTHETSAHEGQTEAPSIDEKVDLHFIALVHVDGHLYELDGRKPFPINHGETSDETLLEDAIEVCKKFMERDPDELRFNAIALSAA
In short: as §1

[7] = biological target: T5, UCHL5 (UniProt Q9Y5K5)
T5 sequence (whole entry): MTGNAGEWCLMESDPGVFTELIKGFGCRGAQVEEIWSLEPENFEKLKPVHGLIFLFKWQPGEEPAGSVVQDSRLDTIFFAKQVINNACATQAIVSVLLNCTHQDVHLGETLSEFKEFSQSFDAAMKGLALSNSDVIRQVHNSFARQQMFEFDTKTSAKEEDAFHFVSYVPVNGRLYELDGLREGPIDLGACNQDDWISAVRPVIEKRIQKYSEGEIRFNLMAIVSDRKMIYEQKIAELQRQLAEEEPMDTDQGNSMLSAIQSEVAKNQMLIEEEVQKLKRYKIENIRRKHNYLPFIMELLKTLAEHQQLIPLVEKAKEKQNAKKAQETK
In short: as §1

[8] = biological target: USP10 (UniProt Q14694)
In short: as §1

[9] = biological target: T6, USP15 (UniProt Q9Y4E8)
T6 sequence (whole entry): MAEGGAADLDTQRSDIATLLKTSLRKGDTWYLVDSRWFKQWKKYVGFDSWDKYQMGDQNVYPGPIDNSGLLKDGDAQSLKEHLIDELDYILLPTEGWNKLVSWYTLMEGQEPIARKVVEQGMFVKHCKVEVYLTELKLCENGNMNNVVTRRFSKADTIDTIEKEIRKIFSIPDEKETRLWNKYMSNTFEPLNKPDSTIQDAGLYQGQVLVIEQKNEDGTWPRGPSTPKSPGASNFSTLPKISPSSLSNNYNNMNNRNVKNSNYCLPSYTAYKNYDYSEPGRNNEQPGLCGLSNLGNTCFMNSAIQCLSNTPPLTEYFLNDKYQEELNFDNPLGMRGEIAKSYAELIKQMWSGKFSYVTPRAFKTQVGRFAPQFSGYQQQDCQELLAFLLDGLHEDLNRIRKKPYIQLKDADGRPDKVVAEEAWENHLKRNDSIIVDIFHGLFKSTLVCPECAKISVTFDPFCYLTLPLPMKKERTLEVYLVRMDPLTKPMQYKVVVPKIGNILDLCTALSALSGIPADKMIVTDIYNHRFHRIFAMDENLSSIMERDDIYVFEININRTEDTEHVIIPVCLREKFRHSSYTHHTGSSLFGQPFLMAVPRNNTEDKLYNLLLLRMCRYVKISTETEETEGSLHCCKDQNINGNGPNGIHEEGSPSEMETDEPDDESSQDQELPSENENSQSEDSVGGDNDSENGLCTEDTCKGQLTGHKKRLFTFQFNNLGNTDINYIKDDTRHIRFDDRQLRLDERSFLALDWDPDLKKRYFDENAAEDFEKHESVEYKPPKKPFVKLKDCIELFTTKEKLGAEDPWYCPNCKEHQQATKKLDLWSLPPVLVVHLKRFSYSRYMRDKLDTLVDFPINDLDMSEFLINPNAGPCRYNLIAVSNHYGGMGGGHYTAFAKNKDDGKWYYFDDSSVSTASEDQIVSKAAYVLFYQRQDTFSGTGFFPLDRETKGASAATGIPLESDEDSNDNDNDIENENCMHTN
In short: as §1

[10] = biological target: USP16 (UniProt Q9Y5T5)
In short: as §1

Measured: log2 ratio of Biotin-Ahx-Ub-VS probe labelling

USP16, sequence (Q9Y5T5 whole entry, looked up): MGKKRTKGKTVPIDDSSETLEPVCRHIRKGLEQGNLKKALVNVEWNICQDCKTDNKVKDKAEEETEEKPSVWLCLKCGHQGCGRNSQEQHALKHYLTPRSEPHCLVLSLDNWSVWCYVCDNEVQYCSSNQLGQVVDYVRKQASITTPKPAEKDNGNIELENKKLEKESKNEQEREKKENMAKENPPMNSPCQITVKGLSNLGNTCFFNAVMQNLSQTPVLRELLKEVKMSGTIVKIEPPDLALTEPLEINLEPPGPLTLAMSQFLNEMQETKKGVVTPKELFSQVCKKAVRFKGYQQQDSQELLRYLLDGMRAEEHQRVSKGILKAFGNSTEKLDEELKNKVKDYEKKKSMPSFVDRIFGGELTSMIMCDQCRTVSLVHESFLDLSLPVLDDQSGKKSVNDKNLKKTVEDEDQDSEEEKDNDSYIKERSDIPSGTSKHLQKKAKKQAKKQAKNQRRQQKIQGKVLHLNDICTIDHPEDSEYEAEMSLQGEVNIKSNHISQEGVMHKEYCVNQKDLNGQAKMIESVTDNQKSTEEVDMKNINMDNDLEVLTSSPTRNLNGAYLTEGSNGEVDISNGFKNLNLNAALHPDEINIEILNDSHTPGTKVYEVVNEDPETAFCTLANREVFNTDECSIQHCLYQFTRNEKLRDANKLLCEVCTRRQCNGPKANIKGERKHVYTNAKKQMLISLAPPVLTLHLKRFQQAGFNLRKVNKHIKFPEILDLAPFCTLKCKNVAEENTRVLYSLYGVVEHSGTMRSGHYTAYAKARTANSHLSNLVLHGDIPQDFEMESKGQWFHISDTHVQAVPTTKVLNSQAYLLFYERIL
UCHL1, sequence (P09936 whole entry, looked up): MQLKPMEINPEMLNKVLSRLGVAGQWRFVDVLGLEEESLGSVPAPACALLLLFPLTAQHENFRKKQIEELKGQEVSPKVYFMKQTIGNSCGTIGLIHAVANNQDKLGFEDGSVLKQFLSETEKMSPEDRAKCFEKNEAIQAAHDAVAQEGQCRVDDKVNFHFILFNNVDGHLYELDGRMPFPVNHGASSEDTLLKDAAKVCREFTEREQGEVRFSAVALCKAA
USP10, sequence (Q14694 whole entry): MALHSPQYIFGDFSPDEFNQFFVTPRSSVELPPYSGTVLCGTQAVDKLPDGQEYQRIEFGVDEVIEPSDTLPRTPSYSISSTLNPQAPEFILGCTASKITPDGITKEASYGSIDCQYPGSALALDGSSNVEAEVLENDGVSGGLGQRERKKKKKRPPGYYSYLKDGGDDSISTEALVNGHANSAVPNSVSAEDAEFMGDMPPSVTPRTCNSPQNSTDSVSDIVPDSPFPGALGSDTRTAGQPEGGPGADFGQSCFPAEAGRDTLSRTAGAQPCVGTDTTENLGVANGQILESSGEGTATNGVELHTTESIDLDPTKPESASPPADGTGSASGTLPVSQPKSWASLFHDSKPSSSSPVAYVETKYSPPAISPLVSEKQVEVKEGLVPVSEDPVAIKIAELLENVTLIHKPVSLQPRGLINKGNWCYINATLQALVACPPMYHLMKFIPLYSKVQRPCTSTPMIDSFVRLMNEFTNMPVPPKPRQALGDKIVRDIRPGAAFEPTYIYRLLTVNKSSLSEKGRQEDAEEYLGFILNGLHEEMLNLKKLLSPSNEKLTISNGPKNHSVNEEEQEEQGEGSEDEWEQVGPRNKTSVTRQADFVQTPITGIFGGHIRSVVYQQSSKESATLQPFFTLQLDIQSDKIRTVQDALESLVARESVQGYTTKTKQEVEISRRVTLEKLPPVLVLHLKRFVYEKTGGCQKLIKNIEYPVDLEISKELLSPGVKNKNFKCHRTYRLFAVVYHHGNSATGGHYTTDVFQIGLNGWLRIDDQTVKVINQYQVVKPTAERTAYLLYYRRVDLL

Cc1nc(CN2CCCN(C(=O)CCl)CC2)no1.Cl
inactive: [1] 0.121 | [2] 0.0504 | [3] 0.0827 | [4] 0.166 | [5] -0.971 | [6] 0.331 | [7] -0.00418 | [8] 0.0299 | [9] -0.0311 | [10] -0.188

— the supplement of paper PMC11732987, “Enantioselective OTUD7B fragment discovery through chemoproteomics screening and high-throughput optimisation” (Communications Chemistry, 2025)
